DT40 TDP1 CPT: growth inhibition of DT40 Tdp1-/-;hTDP1 cells with camptothecin (screen for TDP1 inhibitors); Potency, µM (top dose mostly 46.2 µM), usual class: inhibitors; chicken DT40 Tdp1-/-;hTDP1 cells + 20 nM CPT, ATP luminescence, 48 h; 420,000 tested, 12% active; note: nearly all actives have a fitted effect of over 55% in size
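Cell growth measured by CellTiter-Glo luminescence after a minimum 48 h, 37 C compound exposure with 20 nM CPT in Tdp1-knockout DT40 cells stably expressing hTDP1, seeded 400/well; qHTS titration format.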
TDP1 cell noCPT: qHTS for Inhibitors of human tyrosyl-DNA phosphodiesterase 1 (TDP1): qHTS in cells in absence of CPT. DT40 Tdp1-/- hTDP1 cells, no CPT, ATP luminescence, 48 h. Potency, µM (top dose mostly 46.2 µM), most hits filed as inhibitors. 420,000 tested, 15% active. AID 686978, 2013; note: nearly all actives have a fitted effect of over 55% in size
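Readout: luminescence from CellTiter-Glo after 30 min in the dark at RT. Cells: DT40 Tdp1-/- with stable hTDP1, 400/well. Exposure: compounds alone, ≥48 hr, 37 °C.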
IL-1B inflam inh: inhibitors of inflammasome signaling (IL-1 beta secretion); THP-1 LPS/ATP IL-1B secretion, AlphaLISA, 16 h; stronger effect = lower value; activity change, % at 57.5 µM; 360,000 tested, 4.7% active; in the data active = activity change below about -50%; inconclusive = mostly about -30% to -49%
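THP-1 cells pretreated 1 hr with compounds (up to 57.5 uM final), then stimulated with LPS (250 ng/mL final) plus ATP (1.25 mM final); secreted IL-1B measured by AlphaLISA after 16 hr, decreased signal indicating inhibition.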
HepG2 viability: HepG2 cytotoxicity, counter-screen for TGF-b inhibitors. HepG2 CAGA-GFP viability, ATP luminescence, 18 h. Potency, µM (doses to about 46.1 µM), most hits filed as cytotoxic. 410,000 tested, 0.76% active. AID 588856
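HepG2 CAGA-GFP cells (1000/well, DMEM with 1% FBS) received compound, then TGF-beta at 500 pg/mL final, and were incubated 18 hours at 37 degrees C. Viability was read by CellTiter-Glo luminescence. Media-only wells were set as complete cell-killing and DMSO as no toxicity.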
TDP1 block: blocks human tyrosyl-DNA phosphodiesterase 1; recombinant TDP1, AlphaScreen DNA substrate cleavage; Q9NUW8; 350,000 tested, 0.28% active; Potency, µM (highest dose often 130 µM), most hits filed as inhibitors; note: nearly all actives have a fitted effect of over 40% in size
Target sequence (Q9NUW8 whole entry, looked up): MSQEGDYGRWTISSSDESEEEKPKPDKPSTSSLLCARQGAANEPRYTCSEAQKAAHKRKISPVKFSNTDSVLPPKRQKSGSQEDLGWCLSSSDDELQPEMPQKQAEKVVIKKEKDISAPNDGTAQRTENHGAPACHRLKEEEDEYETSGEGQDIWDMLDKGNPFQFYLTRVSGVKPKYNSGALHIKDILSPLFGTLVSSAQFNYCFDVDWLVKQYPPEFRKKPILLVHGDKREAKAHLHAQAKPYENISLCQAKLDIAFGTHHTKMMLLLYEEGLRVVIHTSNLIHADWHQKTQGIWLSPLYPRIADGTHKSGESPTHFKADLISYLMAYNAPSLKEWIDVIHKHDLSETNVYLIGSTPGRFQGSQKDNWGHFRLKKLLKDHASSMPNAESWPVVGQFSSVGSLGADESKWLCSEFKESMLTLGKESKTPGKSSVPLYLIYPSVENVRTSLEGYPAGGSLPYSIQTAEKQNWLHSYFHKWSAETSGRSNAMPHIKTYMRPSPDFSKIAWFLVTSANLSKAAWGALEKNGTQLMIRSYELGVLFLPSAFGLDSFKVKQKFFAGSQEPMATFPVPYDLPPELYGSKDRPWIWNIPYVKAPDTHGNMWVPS
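AlphaScreen read-out: signal falls as enzyme removes the 3' tyrosine-FITC from a 5'-biotinylated DNA oligo (15 nM, 5 min, RT). Enzyme was E. coli-made recombinant Tdp1 at 1 nM, exposed to compound for 15 min beforehand; beads 10 ug/ml, 10 min.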
TGFb SMAD3 inh: inhibitors of TGF-b signaling; HepG2 CAGA-GFP TGF-b/SMAD3 reporter, GFP fluorescence, 18 h; TGF-beta stimulated, 500 pg/mL final; Potency, µM (series often up to 46.1 µM), actives largely listed as inhibitors; 410,000 tested, 1.2% active; AID 588855; note: nearly all actives have a fitted effect of over 65% in size
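First, reporter cells (HEPG2 CAGA-GFP) rested 2 h at 37 degrees C. Next, compounds were pinned in and TGF-beta added to 500 pg/mL final. After 18 h, GFP was imaged per cell and summed per well.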
A number is an active result; - = inactive; ? = inconclusive; . = not tested or not shown; [ ] = dose if it differs, or a comment. Only some compounds are listed: those with a hit (about 19% of all), similar ones and a draw of the others. Unless noted, calls come from the whole dose curve; as a rule, active = well fitted curve in the direction sought with a large enough effect; inconclusive = small, poorly fitted or top-dose-only effect, or another doubt; inactive = no such curve, though single readings can be large; an effect the other way counts as inactive or inconclusive.

SMILES	DT40 TDP1 CPT	TDP1 cell noCPT	IL-1B inflam inh	HepG2 viability	TDP1 block	TGFb SMAD3 inh
Cc1c2ccccc2nc2c(F)c(NCCO)c(F)c(F)c12	?	?	-87	-	-	-
CC(C)NC(=O)CN1C(=O)COc2ccc(S(=O)(=O)N3CCCCCC3)cc21	-	-	.	-	-	-
COCCCNC(=O)C1CCN(C(=O)c2ccc(-n3ccc4ccccc43)s2)CC1	18µM	16µM	.	-	-	-
CCn1c2ccccc2c2cc(NC(=O)c3ccc([N+](=O)[O-])cc3)ccc21	-	?	-	-	-	-
Cc1c(C(=O)Nc2nc(-c3ccc(F)cc3)ns2)oc2ccc(Cl)cc12	-	-	.	-	-	-
CCOc1ccc(NC(=S)N(CCN2CCOCC2)Cc2cc3cc4c(cc3[nH]c2=O)OCCO4)cc1	?	-	-53.5	-	-	-
O=C(CSc1nccn1Cc1ccc(Cl)cc1)Nc1nc2ccccc2s1	?	?	.	-	-	?
CN(C)CCCn1c(=S)[nH]c2ccccc2c1=O	-	-	-	-	-	-
CC(C)(C)n1ncc2c(=O)n(Cc3ccc(Cl)c(SC(F)(F)F)c3)cnc21	.	.	.	-	.	-
Cc1ccc(-c2nc3c(C)cccn3c2Nc2ccccc2C)s1	20.6µM	?	.	-	-	?
O=C(COc1ccc(Cl)cc1Cl)NCCN1CCCC1	-	-	-	-	.	-
CCC(CC)C(=O)Nc1nnc(SCC(=O)NC2CC2)s1	-	-	-	-	-	-
Cc1nn(-c2ccccc2)c(Cl)c1C(=O)N(C)c1nc(-c2ccc(F)cc2)cs1	.	.	.	.	-	.
Clc1nc(CN2CCCCC2)nc2sc3c(c12)CCCC3	?	10µM	?	-	-	25µM
O=c1[nH]c(CN2CCCCC2)nc2c1C1(CCCCC1)Cc1ccccc1-2	13µM	13µM	-	-	-	-
COc1cc(C(=O)NC2CCCc3c2cnn3-c2ccccc2F)cc(OC)c1OC (stereo not given)	10.3µM	2.91µM	-	-	-	-
COC(C[C@H]1O[C@@H]1C(=O)COCc1ccccc1)OC	4.11µM	4.61µM	-	-	.	-
Cc1cc(C)cc(-n2c(SCC(=O)N3CCc4ccccc43)nc3c([nH]c4ccccc43)c2=O)c1	-	-	.	-	-	-
Cc1ccc(CSCc2ccc(C(=O)NCCc3ccc(Cl)cc3)o2)cc1	?	?	.	-	-	?
CCCCC(Sc1ccc2nnc(-c3ccccn3)n2n1)C(=O)O (stereo not given)	-	-	.	-	.	-
CC(=O)c1cn(CC(=O)Nc2ccccc2C)c2ccccc12	8.2µM	6.5µM	-	-	-	-
C[C@@H](c1ccccc1)N1C[C@H](COCc2ccccc2)Oc2cc(N3CC[C@H](O)C3)ccc2S1(=O)=O	?	21µM	-	.	.	.
FC(F)(F)c1ccccc1-c1ccc2ncnc(NCc3cccnc3)c2c1	2.06µM	7.31µM	.	.	.	.
Cc1ccc(-c2nnc(Nc3cccc(O)c3)c3ccccc23)cc1S(=O)(=O)NCCO	-	-	-	-	-	-
Clc1ccc2nc(-c3ccccc3)c(CN3CCOCC3)n2c1	?	?	-	-	-	-
SMILES	DT40 TDP1 CPT	TDP1 cell noCPT	IL-1B inflam inh	HepG2 viability	TDP1 block	TGFb SMAD3 inh
CC1=CC(C)[C@H](/C=N/n2c(=O)[nH]c3c([nH]c4ccc(C)cc43)c2=O)C(C)C1 (stereo not given in full)	8.2µM	13µM	-	-	-	-
C=CC(=O)OCCOCCOC(=O)C=C	.	.	.	.	-	.
CCOC(=O)C1CCN(S(=O)(=O)c2ccc3c(c2)CCCN3C(C)=O)CC1	-	-	-	-	-	-
Cc1nnc(SCC(=O)Nc2cc(C(F)(F)F)ccc2N2CCOCC2)o1	-	-	-	-	-	-
Cc1ccc(S(=O)(=O)N(C)Cc2nc(-c3ccccc3)oc2C)cc1	?	?	.	-	-	-
COc1ccc(CNc2ncc(-c3ccccc3)n2C)cc1	-	?	-	-	.	-
O=C(Nc1cccc(C(F)(F)F)c1)Nc1nnc([C@@H]2C[C@H](O)[C@@H](CO)O2)s1	18µM	?	-	-	.	-
Cc1nc(C)c(C(=O)N2CCCC(C(=O)c3ccc4ccccc4c3)C2)s1 (stereo not given)	?	33µM	-	-	-	-
O=C(CCN1C(=O)/C(=C/c2ccccc2F)SC1=S)NCCCN1CCOCC1	?	?	-97	-	-	-
Cc1cc(C)c(NC(=O)CSc2nc3c(c(=O)n2C)SC(C)C3)c(C)c1 (stereo not given)	21µM	13µM	-	-	-	-
COC(=O)c1cc2sc(C)cc2n1CC(=O)Nc1ccc(C)cc1Cl	?	?	.	-	-	-
Cn1cc(/C=C2/SC(=O)N(CC(=O)Nc3ccc4c(c3)OCO4)C2=O)c2ccccc21	?	?	?	-	-	-
CCn1cc(C(=O)NCCc2ccccc2)c(=O)c2cc(F)c(N3CCN(C)CC3)cc21	?	?	-	-	-	-
COc1ccc(-c2[nH]c(-c3ccccc3)nc2SCC(=O)Nc2ccc3c(c2)OCO3)cc1	?	21µM	.	-	-	?
Cc1cccc(C(=O)Nc2sc(-c3ccccc3)cc2C(=O)O)c1	?	?	-	-	-	-
CCCCc1ccc(NC(=S)NCCc2ccc(F)cc2)cc1	?	?	-109.5	-	-	15.8µM
CCn1cc(C(=O)N2CCN(c3ccccc3)CC2)c(=O)c2cc(S(=O)(=O)N3CCCC3)ccc21	-	-	.	-	-	-
O=c1c2oc3ccccc3c2n(Cc2ccc(Cl)cc2)c(=O)n1Cc1ccco1	-	-	.	-	-	-
Cn1cncc1C#Cc1ccc2cc(C3(O)CCCCC3)oc(=O)c2c1	-	?	-	-	56.2µM	-
O=c1c(-c2ccc(O)cc2)coc2cc(O[C@@H]3O[C@H](CO)[C@H](O)[C@H](O)[C@H]3O)ccc12	.	.	.	.	-	.
CC(C)C(=O)Nc1ncc(Cc2cccc(Cl)c2)s1	?	?	-72.0	-	-	-
O=C(O)c1ccccc1NC(=O)N1c2ccccc2Sc2ccccc21	?	?	.	-	-[12.3 µM]	?
O=C(OCc1ccccc1)N1CCC2CC1c1ccc(N3CCNCC3)cc12 (stereo not given)	9.2µM	7.3µM	-	-	.	-
CCCCNc1nnc(SCC(=O)N2CCN(S(=O)(=O)c3ccc4ccccc4c3)CC2)s1	?	23µM	-54	-	-	-
CCOC(=O)C1CCCN(c2nc3ccccc3nc2C(C#N)C(=O)OC(C)C)C1 (stereo not given)	?	?	-	-	-	-

Compound activity deposited in PubChem BioAssay by National Center for Advancing Translational Sciences (NCATS).
